# Tests used:
# Assay in all cases: SPOT peptide array binding signal intensity (averaged, normalized) (arbitrary units (background-subtracted, floor 0; scale differs between SH3 domains)); higher = stronger binding of the SH3 domain to the peptide
# AgAbp1 = molecular target: AgAbp1
# Method: (§1)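 GST-tagged SH3 domains from S. cerevisiae (Sc), A. gossypii (Ag), C. albicans (Ca) and S. pombe (Sp) were incubated at 10 ug/ml overnight at 4 C on cellulose SPOT membranes carrying 292 synthetic 15-mer peptides mined from the S. cerevisiae proteome (cysteines replaced by serines). Binding was detected with anti-GST antibody, HRP secondary and chemiluminescence, quantified with Genespotter, and reported as normalized spot intensities averaged over biological replicates.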
# AgBbc1 = molecular target: AgBbc1
# Method: as §1
# AgBem1-D1 = molecular target: AgBem1-D1
# Method: as §1
# AgBzz1-D1 = molecular target: AgBzz1-D1
# Method: as §1
# AgBzz1-D2 = molecular target: AgBzz1-D2
# Method: as §1
# AgCyk3 = molecular target: AgCyk3
# Method: as §1
# AgFus1 = molecular target: AgFus1
# Method: as §1
# AgHof1 = molecular target: AgHof1
# Method: as §1
# AgHse1 = molecular target: AgHse1
# Method: as §1
# AgLsb1 = molecular target: AgLsb1
# Method: as §1
# AgLsb4 = molecular target: AgLsb4
# Method: as §1
# AgMyo5 = molecular target: AgMyo5
# Method: as §1
# AgNbp2 = molecular target: AgNbp2
# Method: as §1
# AgRvs167 = molecular target: AgRvs167
# Method: as §1
# AgSho1 = molecular target: AgSho1
# Method: as §1
# AgSla1-D1-D2 = molecular target: AgSla1-D1-D2
# Method: as §1
# AgSla1-D3 = molecular target: AgSla1-D3
# Method: as §1
# CaAbp1-D1 = molecular target: CaAbp1-D1
# Method: as §1
# CaAbp1-D2 = molecular target: CaAbp1-D2
# Method: as §1
# CaBbc1 = molecular target: CaBbc1
# Method: as §1
# CaBem1-D1 = molecular target: CaBem1-D1
# Method: as §1
# CaBzz1-D1 = molecular target: CaBzz1-D1
# Method: as §1
# CaBzz1-D2 = molecular target: CaBzz1-D2
# Method: as §1
# CaCyk3 = molecular target: CaCyk3
# Method: as §1
# CaFus1 = molecular target: CaFus1
# Method: as §1
# CaHof1 = molecular target: CaHof1
# Method: as §1
# CaHse1 = molecular target: CaHse1
# Method: as §1
# CaLsb1 = molecular target: CaLsb1
# Method: as §1
# CaLsb4 = molecular target: CaLsb4
# Method: as §1
# CaMyo5 = molecular target: CaMyo5
# Method: as §1
# CaNbp2 = molecular target: CaNbp2
# Method: as §1
# CaRvs167 = molecular target: CaRvs167
# Method: as §1
# CaRvs167-3 = molecular target: CaRvs167-3
# Method: as §1
# CaSho1 = molecular target: CaSho1
# Method: as §1
# CaSla1-D1-D2 = molecular target: CaSla1-D1-D2
# Method: as §1
# CaSla1-D3 = molecular target: CaSla1-D3
# Method: as §1
# ScAbp1 = molecular target: ScAbp1
# Method: as §1
# ScBbc1 = molecular target: ScBbc1
# Method: as §1
# ScBem1-D1 = molecular target: ScBem1-D1
# Method: as §1
# ScBzz1-D1 = molecular target: ScBzz1-D1
# Method: as §1
# ScBzz1-D2 = molecular target: ScBzz1-D2
# Method: as §1
# ScCyk3 = molecular target: ScCyk3
# Method: as §1
# ScFus1 = molecular target: ScFus1
# Method: as §1
# ScHof1 = molecular target: ScHof1
# Method: as §1
# ScHse1 = molecular target: ScHse1
# Method: as §1
# ScLsb1 = molecular target: ScLsb1
# Method: as §1
# ScLsb2 = molecular target: ScLsb2
# Method: as §1
# ScLsb3 = molecular target: ScLsb3
# Method: as §1
# ScLsb4 = molecular target: ScLsb4
# Method: as §1
# ScMyo3 = molecular target: ScMyo3
# Method: as §1
# ScMyo5 = molecular target: ScMyo5
# Method: as §1
# ScNbp2 = molecular target: ScNbp2
# Method: as §1
# ScPex13 = molecular target: ScPex13
# Method: as §1
# ScRvs167 = molecular target: ScRvs167
# Method: as §1
# ScSho1 = molecular target: ScSho1
# Method: as §1
# ScSla1-D1-D2 = molecular target: ScSla1-D1-D2
# Method: as §1
# ScSla1-D3 = molecular target: ScSla1-D3
# Method: as §1
# SpAbp1-D1 = molecular target: SpAbp1-D1
# Method: as §1
# SpBbc1 = molecular target: SpBbc1
# Method: as §1
# SpBzz1-D1 = molecular target: SpBzz1-D1
# Method: as §1
# SpBzz1-D2 = molecular target: SpBzz1-D2
# Method: as §1
# SpCyk3 = molecular target: SpCyk3
# Method: as §1
# SpHof1 = molecular target: SpHof1
# Method: as §1
# SpHof1-2 = molecular target: SpHof1-2
# Method: as §1
# SpHof1-3 = molecular target: SpHof1-3
# Method: as §1
# SpHse1 = molecular target: SpHse1
# Method: as §1
# SpLsb1 = molecular target: SpLsb1
# Method: as §1
# SpLsb4 = molecular target: SpLsb4
# Method: as §1
# SpMyo1 = molecular target: SpMyo1
# Method: as §1
# SpNbp2 = molecular target: SpNbp2
# Method: as §1
# SpPex13 = molecular target: SpPex13
# Method: as §1
# SpRvs167 = molecular target: SpRvs167
# Method: as §1
# SpSla1-D1-D2 = molecular target: SpSla1-D1-D2
# Method: as §1
# SpSla1-D3 = molecular target: SpSla1-D3
# Method: as §1
binder,measurement,setting,value
YRRKSIPFAPHQITA,SPOT peptide array binding signal intensity,AgAbp1,34
same,SPOT peptide array binding signal intensity,AgBbc1,11.5
same,SPOT peptide array binding signal intensity,AgBem1-D1,21.5
same,SPOT peptide array binding signal intensity,AgBzz1-D1,99.5
same,SPOT peptide array binding signal intensity,AgBzz1-D2,34
same,SPOT peptide array binding signal intensity,AgCyk3,1
same,SPOT peptide array binding signal intensity,AgFus1,131
same,SPOT peptide array binding signal intensity,AgHof1,5.5
same,SPOT peptide array binding signal intensity,AgHse1,162
same,SPOT peptide array binding signal intensity,AgLsb1,25.8
same,SPOT peptide array binding signal intensity,AgLsb4,24
same,SPOT peptide array binding signal intensity,AgMyo5,≤ 0
same,SPOT peptide array binding signal intensity,AgNbp2,62.5
same,SPOT peptide array binding signal intensity,AgRvs167,3.67
same,SPOT peptide array binding signal intensity,AgSho1,16.5
same,SPOT peptide array binding signal intensity,AgSla1-D1-D2,39
same,SPOT peptide array binding signal intensity,AgSla1-D3,2.5
same,SPOT peptide array binding signal intensity,CaAbp1-D1,187
same,SPOT peptide array binding signal intensity,CaAbp1-D2,116
same,SPOT peptide array binding signal intensity,CaBbc1,41.5
same,SPOT peptide array binding signal intensity,CaBem1-D1,24
same,SPOT peptide array binding signal intensity,CaBzz1-D1,182
same,SPOT peptide array binding signal intensity,CaBzz1-D2,148
same,SPOT peptide array binding signal intensity,CaCyk3,6
same,SPOT peptide array binding signal intensity,CaFus1,159
same,SPOT peptide array binding signal intensity,CaHof1,2
same,SPOT peptide array binding signal intensity,CaHse1,16.8
same,SPOT peptide array binding signal intensity,CaLsb1,3
same,SPOT peptide array binding signal intensity,CaLsb4,13
same,SPOT peptide array binding signal intensity,CaMyo5,0.5
same,SPOT peptide array binding signal intensity,CaNbp2,161
same,SPOT peptide array binding signal intensity,CaRvs167,15.7
same,SPOT peptide array binding signal intensity,CaRvs167-3,18.5
same,SPOT peptide array binding signal intensity,CaSho1,70
same,SPOT peptide array binding signal intensity,CaSla1-D1-D2,118
same,SPOT peptide array binding signal intensity,CaSla1-D3,2.5
same,SPOT peptide array binding signal intensity,ScAbp1,53
same,SPOT peptide array binding signal intensity,ScBbc1,9.25
same,SPOT peptide array binding signal intensity,ScBem1-D1,29.5
same,SPOT peptide array binding signal intensity,ScBzz1-D1,66
same,SPOT peptide array binding signal intensity,ScBzz1-D2,90
same,SPOT peptide array binding signal intensity,ScCyk3,10
same,SPOT peptide array binding signal intensity,ScFus1,89
same,SPOT peptide array binding signal intensity,ScHof1,3.5
same,SPOT peptide array binding signal intensity,ScHse1,380
same,SPOT peptide array binding signal intensity,ScLsb1,0.25
same,SPOT peptide array binding signal intensity,ScLsb2,25
same,SPOT peptide array binding signal intensity,ScLsb3,20
same,SPOT peptide array binding signal intensity,ScLsb4,6
same,SPOT peptide array binding signal intensity,ScMyo3,0.5
same,SPOT peptide array binding signal intensity,ScMyo5,6
same,SPOT peptide array binding signal intensity,ScNbp2,160
same,SPOT peptide array binding signal intensity,ScPex13,185
same,SPOT peptide array binding signal intensity,ScRvs167,33.3
same,SPOT peptide array binding signal intensity,ScSho1,145
same,SPOT peptide array binding signal intensity,ScSla1-D1-D2,166
same,SPOT peptide array binding signal intensity,ScSla1-D3,4.25
same,SPOT peptide array binding signal intensity,SpAbp1-D1,99
same,SPOT peptide array binding signal intensity,SpBbc1,2
same,SPOT peptide array binding signal intensity,SpBzz1-D1,189
same,SPOT peptide array binding signal intensity,SpBzz1-D2,0.5
same,SPOT peptide array binding signal intensity,SpCyk3,≤ 0
same,SPOT peptide array binding signal intensity,SpHof1,25.8
same,SPOT peptide array binding signal intensity,SpHof1-2,1.5
same,SPOT peptide array binding signal intensity,SpHof1-3,106
same,SPOT peptide array binding signal intensity,SpHse1,88.2
same,SPOT peptide array binding signal intensity,SpLsb1,4.5
same,SPOT peptide array binding signal intensity,SpLsb4,48
same,SPOT peptide array binding signal intensity,SpMyo1,5.5
same,SPOT peptide array binding signal intensity,SpNbp2,64
same,SPOT peptide array binding signal intensity,SpPex13,19
same,SPOT peptide array binding signal intensity,SpRvs167,6.33
same,SPOT peptide array binding signal intensity,SpSla1-D1-D2,≤ 0
same,SPOT peptide array binding signal intensity,SpSla1-D3,11
